Data on one sequence can be found in publication PMC7862700, “An all-to-all approach to the identification of sequence-specific readers for epigenetic DNA modifications on cytosine”.

Experiment in all cases: DAPPL (digital affinity profiling via proximity ligation, sequencing); 10 mM Tris-HCl pH 7.5, 50 mM NaCl, 1 mM DTT, 4% glycerol, room temperature, 30 min; GST-TFs on glutathione beads, 16-mer random dsDNA library, 0.1% formaldehyde crosslink after washing; high values mean tight binding
Test [1] concerns the target T1, FEV (Homo sapiens, UniProt Q99581 1-238).
T1 sequence: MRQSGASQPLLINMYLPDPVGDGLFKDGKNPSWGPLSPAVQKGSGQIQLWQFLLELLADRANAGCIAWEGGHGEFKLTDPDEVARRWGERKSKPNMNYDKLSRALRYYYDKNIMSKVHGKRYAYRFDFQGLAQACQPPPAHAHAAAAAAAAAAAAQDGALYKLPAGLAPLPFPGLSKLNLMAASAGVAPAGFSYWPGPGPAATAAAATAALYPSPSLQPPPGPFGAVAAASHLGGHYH
The following applies: protein: recombinant; tags: N-terminal GST; dsDNA, one strand shown. The method, boiled down:
(§1)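 A tag-only sample was pooled with DNA-barcoded human transcription factors that had been expressed in yeast as GST fusions and captured on glutathione beads. The pools were incubated for 30 min at room temperature with 200 nmole of a random double-stranded 16-mer DNA library in Tris/NaCl/DTT/glycerol buffer, then washed, crosslinked with 0.1% formaldehyde, proximity-ligated (BsaI/T4 ligase, 1 h, 37 °C), PCR-amplified and sequenced on an Illumina NextSeq500. Binding signal is each hexamer's read frequency for a factor divided by its frequency for the tag-only sample.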

Test [2] addresses ETV5 (Homo sapiens, UniProt P41161 1-510). Conditions: protein: recombinant; tags: N-terminal GST; dsDNA, one strand shown. The method, boiled down:
as §1

The target of test [3] is HSF1 (Homo sapiens, UniProt Q00613 1-529). The following applies: protein: recombinant; tags: N-terminal GST; chain copies: 3; dsDNA, one strand shown. The method, boiled down:
as §1

The target of test [4] is T2, SPIC (Homo sapiens, UniProt Q8N5J4 1-248).
T2 sequence: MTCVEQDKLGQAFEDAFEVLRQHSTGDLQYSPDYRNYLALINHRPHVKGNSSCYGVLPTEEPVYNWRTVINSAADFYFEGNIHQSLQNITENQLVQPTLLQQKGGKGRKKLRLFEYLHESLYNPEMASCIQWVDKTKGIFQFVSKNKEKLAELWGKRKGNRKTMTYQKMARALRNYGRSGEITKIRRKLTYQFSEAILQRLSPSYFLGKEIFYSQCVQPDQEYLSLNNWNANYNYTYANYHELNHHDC
The following applies: protein: recombinant; tags: N-terminal GST; dsDNA, one strand shown. The method, boiled down: as §1

Test [5] addresses ELF4 (Homo sapiens, UniProt Q99607 1-663). The following applies: protein: recombinant; tags: N-terminal GST; dsDNA, one strand shown. The method, boiled down: as §1
Test [6] deals with T3, ELK4 (Homo sapiens, UniProt P28324-2 1-405).
T3 sequence: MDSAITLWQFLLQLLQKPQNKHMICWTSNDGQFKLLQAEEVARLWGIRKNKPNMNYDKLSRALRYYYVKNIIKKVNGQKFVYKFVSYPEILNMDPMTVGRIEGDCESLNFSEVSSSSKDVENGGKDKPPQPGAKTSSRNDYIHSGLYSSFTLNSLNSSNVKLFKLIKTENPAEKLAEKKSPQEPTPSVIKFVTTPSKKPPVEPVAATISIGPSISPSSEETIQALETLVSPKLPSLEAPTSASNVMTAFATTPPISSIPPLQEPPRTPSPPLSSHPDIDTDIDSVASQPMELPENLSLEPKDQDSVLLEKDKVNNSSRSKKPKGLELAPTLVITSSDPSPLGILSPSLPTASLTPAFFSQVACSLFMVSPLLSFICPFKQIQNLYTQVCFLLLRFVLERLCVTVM
Conditions: protein: recombinant; tags: N-terminal GST; dsDNA, one strand shown. The method, boiled down: as §1

The target in test [7] is T4, ETV2 (Homo sapiens, UniProt O00321 1-342).
T4 sequence: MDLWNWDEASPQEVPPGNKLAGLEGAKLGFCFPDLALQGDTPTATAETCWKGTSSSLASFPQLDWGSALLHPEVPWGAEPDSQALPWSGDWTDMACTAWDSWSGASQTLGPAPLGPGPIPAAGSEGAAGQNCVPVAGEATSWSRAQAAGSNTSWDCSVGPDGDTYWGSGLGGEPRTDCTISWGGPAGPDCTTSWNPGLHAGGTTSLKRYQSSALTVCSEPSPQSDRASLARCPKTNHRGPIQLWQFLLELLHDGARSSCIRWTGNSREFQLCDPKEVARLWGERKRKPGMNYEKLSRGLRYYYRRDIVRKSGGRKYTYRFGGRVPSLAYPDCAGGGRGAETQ
The following applies: protein: recombinant; tags: N-terminal GST; dsDNA, one strand shown. The method, boiled down:
as §1

In test [8] the target is T5, ELF3 (Homo sapiens, UniProt P78545 1-371).
T5 sequence: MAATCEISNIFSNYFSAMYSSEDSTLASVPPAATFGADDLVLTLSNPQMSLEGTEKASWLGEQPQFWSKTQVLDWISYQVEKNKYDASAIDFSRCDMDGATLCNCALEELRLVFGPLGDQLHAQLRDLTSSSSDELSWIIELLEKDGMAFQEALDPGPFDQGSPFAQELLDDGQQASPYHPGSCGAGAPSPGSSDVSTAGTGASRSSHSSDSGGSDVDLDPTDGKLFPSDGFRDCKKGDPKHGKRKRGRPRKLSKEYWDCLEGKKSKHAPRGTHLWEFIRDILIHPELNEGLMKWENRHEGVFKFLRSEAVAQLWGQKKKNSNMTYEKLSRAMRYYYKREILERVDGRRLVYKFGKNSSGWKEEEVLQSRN
The following applies: protein: recombinant; tags: N-terminal GST; dsDNA, one strand shown. The method, boiled down:
as §1

The target in test [9] is CRX (Homo sapiens, UniProt O43186 1-299). The following applies: protein: recombinant; tags: N-terminal GST; dsDNA, one strand shown. The method, boiled down:
as §1

The target in test [10] is ETV1 (Homo sapiens, UniProt P50549 1-477). Conditions: protein: recombinant; tags: N-terminal GST; dsDNA, one strand shown. The method, boiled down: as §1
The target in test [11] is T6, ERF (Homo sapiens, UniProt P50548 1-548).
T6 sequence: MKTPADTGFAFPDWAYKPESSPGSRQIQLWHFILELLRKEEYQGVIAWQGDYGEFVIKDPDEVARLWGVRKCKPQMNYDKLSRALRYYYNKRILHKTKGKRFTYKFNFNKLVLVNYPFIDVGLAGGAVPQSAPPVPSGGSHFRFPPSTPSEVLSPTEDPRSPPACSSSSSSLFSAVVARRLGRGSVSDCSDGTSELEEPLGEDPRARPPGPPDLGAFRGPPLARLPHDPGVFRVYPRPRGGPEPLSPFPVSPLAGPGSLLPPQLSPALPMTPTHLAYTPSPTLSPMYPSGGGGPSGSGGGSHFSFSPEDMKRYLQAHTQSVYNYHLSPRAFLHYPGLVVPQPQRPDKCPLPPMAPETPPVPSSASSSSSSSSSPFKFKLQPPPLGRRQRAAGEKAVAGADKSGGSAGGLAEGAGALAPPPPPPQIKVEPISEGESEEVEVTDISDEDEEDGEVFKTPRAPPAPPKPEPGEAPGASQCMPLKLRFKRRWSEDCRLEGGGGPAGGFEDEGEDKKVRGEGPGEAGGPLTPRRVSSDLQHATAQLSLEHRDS
Conditions: protein: recombinant; tags: N-terminal GST; dsDNA, one strand shown. The method, boiled down:
as §1

In test [12] the target is T7, ETV3L (Homo sapiens, UniProt Q6ZN32 1-361).
T7 sequence: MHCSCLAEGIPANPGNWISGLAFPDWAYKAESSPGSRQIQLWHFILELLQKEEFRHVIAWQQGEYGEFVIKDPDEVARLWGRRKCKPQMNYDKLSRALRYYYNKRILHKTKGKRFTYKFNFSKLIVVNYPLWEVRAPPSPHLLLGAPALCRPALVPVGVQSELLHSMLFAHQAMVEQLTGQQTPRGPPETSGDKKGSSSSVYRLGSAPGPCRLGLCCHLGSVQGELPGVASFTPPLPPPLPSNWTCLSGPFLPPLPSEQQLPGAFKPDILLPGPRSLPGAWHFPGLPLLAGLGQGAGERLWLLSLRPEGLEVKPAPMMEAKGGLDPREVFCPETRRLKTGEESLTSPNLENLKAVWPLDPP
The following applies: protein: recombinant; tags: N-terminal GST; dsDNA, one strand shown. The method, boiled down:
as §1

For test [13], the target named is T8, ETS2 (Homo sapiens, UniProt P15036 1-469).
T8 sequence: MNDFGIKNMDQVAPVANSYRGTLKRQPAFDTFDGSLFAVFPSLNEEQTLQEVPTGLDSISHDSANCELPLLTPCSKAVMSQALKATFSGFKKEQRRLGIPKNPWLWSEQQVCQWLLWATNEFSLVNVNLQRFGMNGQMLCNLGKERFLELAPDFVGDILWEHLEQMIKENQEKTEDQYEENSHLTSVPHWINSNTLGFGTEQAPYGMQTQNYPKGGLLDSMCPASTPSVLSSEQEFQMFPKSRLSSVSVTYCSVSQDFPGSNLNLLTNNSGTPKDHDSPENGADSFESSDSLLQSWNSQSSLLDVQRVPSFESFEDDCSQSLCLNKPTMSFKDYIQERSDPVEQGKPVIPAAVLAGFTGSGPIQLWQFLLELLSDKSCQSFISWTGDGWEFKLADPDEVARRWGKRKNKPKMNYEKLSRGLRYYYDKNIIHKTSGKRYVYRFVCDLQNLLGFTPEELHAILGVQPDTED
Conditions: protein: recombinant; tags: N-terminal GST; dsDNA, one strand shown. The method, boiled down:
as §1

Test [14] deals with T9, SPDEF (Homo sapiens, UniProt O95238 1-335).
T9 sequence: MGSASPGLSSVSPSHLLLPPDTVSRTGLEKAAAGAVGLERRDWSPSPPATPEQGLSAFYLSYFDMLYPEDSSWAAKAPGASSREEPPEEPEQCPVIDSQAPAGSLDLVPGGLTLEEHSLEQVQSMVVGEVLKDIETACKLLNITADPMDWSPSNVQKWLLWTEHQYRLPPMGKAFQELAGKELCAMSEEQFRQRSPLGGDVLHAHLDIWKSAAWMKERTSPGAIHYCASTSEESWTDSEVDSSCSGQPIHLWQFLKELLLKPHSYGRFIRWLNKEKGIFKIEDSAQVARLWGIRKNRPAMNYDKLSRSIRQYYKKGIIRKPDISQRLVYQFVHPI
The following applies: protein: recombinant; tags: N-terminal GST; dsDNA, one strand shown. The method, boiled down:
as §1

For test [15], the target named is T10, ETV7 (Homo sapiens, UniProt Q9Y603 1-341).
T10 sequence: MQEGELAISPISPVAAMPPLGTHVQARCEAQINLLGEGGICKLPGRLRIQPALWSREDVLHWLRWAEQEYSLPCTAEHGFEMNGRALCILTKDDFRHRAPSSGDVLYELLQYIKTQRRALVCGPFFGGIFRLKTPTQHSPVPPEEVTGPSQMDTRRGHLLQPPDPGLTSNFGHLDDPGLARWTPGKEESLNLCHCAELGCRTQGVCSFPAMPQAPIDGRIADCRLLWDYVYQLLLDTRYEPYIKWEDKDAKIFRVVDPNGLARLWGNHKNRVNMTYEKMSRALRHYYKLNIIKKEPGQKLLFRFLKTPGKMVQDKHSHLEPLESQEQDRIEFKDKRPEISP
Conditions: protein: recombinant; tags: N-terminal GST; dsDNA, one strand shown. The method, boiled down: as §1

The target of test [16] is T11, ELF5 (Homo sapiens, UniProt Q9UKW6-2 1-255).
T11 sequence: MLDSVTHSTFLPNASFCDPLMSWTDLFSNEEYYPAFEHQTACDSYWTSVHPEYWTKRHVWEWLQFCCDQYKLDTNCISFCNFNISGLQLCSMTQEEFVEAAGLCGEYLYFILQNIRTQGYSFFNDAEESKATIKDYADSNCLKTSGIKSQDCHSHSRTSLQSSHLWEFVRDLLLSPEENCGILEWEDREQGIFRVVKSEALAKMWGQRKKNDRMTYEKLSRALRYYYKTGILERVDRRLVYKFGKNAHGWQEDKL
Conditions: protein: recombinant; tags: N-terminal GST; dsDNA, one strand shown. The method, boiled down: as §1

Test [17] concerns the target T12, ETV3 (Homo sapiens, UniProt P41162-2 1-143).
T12 sequence: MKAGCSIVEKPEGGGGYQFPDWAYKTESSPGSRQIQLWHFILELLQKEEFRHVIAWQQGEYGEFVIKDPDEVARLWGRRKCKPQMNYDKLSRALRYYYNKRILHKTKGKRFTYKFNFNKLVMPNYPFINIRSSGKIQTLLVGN
The following applies: protein: recombinant; tags: N-terminal GST; dsDNA, one strand shown. The method, boiled down:
as §1

In test [18] the target is ETV6 (Homo sapiens, UniProt P41212 1-452). The following applies: protein: recombinant; tags: N-terminal GST; dsDNA, one strand shown. The method, boiled down: as §1
Sequence of ETV6 (P41212 whole entry): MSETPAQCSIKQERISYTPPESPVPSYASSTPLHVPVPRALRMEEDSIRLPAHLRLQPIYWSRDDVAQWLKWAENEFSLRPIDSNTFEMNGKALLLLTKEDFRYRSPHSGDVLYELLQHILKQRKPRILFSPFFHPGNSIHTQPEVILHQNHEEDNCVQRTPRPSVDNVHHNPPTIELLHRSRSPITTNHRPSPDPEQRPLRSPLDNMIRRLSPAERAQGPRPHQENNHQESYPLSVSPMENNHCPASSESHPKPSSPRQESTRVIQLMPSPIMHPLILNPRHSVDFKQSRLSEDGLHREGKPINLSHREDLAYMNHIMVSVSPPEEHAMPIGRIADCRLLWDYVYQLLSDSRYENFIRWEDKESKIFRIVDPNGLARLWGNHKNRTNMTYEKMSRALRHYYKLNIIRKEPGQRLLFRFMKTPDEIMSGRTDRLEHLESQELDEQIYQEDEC

Sequence of ETV5 (P41161 whole entry): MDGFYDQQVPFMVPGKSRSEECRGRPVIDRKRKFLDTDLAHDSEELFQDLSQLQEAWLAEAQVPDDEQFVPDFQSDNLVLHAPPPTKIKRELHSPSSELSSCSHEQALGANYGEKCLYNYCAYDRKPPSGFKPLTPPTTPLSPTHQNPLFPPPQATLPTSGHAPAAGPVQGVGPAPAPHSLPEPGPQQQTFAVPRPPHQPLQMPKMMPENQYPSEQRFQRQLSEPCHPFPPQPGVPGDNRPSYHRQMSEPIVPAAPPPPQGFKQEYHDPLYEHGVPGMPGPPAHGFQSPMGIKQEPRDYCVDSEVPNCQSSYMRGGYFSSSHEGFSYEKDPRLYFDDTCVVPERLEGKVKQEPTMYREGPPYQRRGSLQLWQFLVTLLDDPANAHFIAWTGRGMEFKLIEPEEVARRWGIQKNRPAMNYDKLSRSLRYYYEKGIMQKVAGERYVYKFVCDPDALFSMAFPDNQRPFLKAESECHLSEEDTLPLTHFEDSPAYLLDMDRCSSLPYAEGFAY
Sequence of CRX (O43186 whole entry): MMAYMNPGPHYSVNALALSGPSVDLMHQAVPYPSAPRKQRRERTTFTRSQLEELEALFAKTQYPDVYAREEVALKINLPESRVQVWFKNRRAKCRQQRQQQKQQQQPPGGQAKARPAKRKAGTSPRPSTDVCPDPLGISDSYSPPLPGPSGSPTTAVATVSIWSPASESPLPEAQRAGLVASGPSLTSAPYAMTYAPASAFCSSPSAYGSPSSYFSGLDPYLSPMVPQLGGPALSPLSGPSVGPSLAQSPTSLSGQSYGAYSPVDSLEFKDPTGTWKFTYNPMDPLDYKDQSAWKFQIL
Sequence of ETV1 (P50549 whole entry): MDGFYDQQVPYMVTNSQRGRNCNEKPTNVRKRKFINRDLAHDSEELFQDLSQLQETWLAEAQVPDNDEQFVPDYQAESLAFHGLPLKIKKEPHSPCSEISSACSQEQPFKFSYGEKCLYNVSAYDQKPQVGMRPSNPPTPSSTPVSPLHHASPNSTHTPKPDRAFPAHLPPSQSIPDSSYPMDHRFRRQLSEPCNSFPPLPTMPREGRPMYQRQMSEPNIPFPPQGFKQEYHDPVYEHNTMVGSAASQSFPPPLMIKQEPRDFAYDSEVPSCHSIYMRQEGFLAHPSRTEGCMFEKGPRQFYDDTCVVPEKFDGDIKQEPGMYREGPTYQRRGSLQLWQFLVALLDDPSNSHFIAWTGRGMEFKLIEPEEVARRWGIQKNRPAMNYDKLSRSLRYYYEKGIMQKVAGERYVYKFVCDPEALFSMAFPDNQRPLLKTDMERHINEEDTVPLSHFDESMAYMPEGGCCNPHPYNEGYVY
Sequence of ELF4 (Q99607 whole entry): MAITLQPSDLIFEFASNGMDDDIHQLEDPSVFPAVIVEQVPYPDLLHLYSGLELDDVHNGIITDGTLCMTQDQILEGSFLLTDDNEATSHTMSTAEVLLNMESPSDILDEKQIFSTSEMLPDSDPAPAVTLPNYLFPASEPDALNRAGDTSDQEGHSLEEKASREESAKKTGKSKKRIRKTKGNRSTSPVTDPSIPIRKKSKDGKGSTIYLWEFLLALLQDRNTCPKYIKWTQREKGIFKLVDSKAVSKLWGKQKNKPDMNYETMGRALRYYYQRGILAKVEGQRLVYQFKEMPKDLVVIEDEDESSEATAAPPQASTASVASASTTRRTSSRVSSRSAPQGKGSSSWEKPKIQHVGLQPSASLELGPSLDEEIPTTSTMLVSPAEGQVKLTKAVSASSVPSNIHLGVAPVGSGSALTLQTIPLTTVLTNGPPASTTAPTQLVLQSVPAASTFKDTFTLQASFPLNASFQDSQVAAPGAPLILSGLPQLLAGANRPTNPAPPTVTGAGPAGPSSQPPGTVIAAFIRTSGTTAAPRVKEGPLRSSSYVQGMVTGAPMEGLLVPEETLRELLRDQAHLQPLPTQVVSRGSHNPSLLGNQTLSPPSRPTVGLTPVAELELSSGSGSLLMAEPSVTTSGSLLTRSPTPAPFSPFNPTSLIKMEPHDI
Sequence of HSF1 (Q00613 whole entry): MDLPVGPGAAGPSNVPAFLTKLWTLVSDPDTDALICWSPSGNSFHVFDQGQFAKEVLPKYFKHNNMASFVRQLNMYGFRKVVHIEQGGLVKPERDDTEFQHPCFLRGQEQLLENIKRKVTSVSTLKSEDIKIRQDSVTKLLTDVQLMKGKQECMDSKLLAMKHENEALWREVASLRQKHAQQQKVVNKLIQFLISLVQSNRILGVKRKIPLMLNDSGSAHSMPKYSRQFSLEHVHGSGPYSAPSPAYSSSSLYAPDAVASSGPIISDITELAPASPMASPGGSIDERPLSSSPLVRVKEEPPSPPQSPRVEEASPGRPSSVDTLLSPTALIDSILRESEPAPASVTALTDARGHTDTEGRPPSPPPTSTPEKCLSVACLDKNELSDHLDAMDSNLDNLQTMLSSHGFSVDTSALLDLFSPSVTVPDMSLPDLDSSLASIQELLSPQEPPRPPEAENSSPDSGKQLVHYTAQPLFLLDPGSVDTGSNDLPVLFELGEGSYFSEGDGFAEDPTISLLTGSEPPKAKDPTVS

Consider CTTCAT, for which the binding signal is 1.46 fold enrichment (6-mer frequency, TF over GST control) in test [1]; 1.49 fold enrichment (6-mer frequency, TF over GST control) in [2]; 1.34 fold enrichment (6-mer frequency, TF over GST control) in [3]; 1.36 fold enrichment (6-mer frequency, TF over GST control) in [4]; 1.4 fold enrichment (6-mer frequency, TF over GST control) in test [5]; 1.53 fold enrichment (6-mer frequency, TF over GST control) in [6]. Moreover, the binding signal in test [7] was 1.39 fold enrichment (6-mer frequency, TF over GST control); in [8], 1.56 fold enrichment (6-mer frequency, TF over GST control); in test [9] it was 1.3 fold enrichment (6-mer frequency, TF over GST control); in test [10] it was 1.5 fold enrichment (6-mer frequency, TF over GST control); in [11] it was 1.35 fold enrichment (6-mer frequency, TF over GST control); in [12], 1.52 fold enrichment (6-mer frequency, TF over GST control). For the same sequence, the binding signal is 1.43 fold enrichment (6-mer frequency, TF over GST control) in test [13]; 1.43 fold enrichment (6-mer frequency, TF over GST control) in [14]; 1.46 fold enrichment (6-mer frequency, TF over GST control) in [15]; 1.44 fold enrichment (6-mer frequency, TF over GST control) in test [16]; 1.46 fold enrichment (6-mer frequency, TF over GST control) in [17]; 1.33 fold enrichment (6-mer frequency, TF over GST control) in test [18].
